This note sets out measurements from PubChem BioAssay.

Test [1] is described as follows: viability loss with induced miR-34 in A549 – imaging, A549 dox-inducible miR-34, nuclei and caspase counts, primary screen (AID 1347080). Further: test concentration not given here. Conditions: A549 miR-34 inducible, Hoechst nuclei count, 48 h.
A short description of test [2]: MELAS cybrid and Rieske KO viability enhancers – cell-based, MELAS cybrids, Rieske KO mouse fibroblasts, CellTiter-Glo, primary screen (AID 1508586;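 active means mean z-score across replicates of 1.96 or higher in either the MELAS or the Rieske mutant cell line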;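 further: test concentration not given here; z relative to plate mean and SD of compound and empty wells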). As to conditions: low glucose.
A short description of test [3]: galactose survival enhancers in mitochondrial complex I cybrids – cell-based, galactose medium, ATP luminescence, primary screen (AID 1645843;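 active means z-score of at least 1.8 in each of two replicates, scored against plate mean and spread of sample wells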;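 further: positive z means more ATP and so rescue of galactose-driven cybrid death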). Conditions: complex I mutant cybrid cells, 72 h, stronger effect = higher value.
Where [4] appears, read: stronger effect = lower value, cell number ratio, induced over uninduced.
Setting [5] is: measured here: relative caspase fold change +Dox/-Dox.
Where [6] appears, read: measured here: total cells with miR-34 induction, stronger effect = lower value.
The mark [7] stands for this setting: measured here: total cells without miR-34 induction.
Setting [8] is: MELAS cybrid survival, CellTiter-Glo 48 h, stronger effect = higher value.
[9] abbreviates: Rieske KO mouse fibroblast survival, CellTiter-Glo 72 h.

Each structure is given as a SMILES string. Where “and” joins values, the source holds several entries; their conditions need not be identical. Equal values may be shown once. Calls of active or inactive are those of the source.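 How the source made its calls, unless noted: active means compounds whose cell count with miR-34 switched on is under 0.7 times the count with it off; inactive means the rest.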

On to `COC(=O)CN1CCN(C(=O)Nc2n[nH]c(-c3ccco3)n2)CC1=O`, for which the fold change in test [1] (setting [4]) is 0.915 (inactive); in test [1] (setting [5]), 1.4. Besides, the cell count in test [1] (setting [6]) came out at 9430; in test [1] (setting [7]) it was 10300. Also, the z-score in test [2] (setting [8]) is 0.382 (inactive); in test [2] (setting [9]) it was 0.531; in test [3], 1.98 (inactive).

As to `Nc1ncc(Cc2ccccc2)s1`, the fold change in test [1] (setting [4]) is 0.906 (inactive); in test [1] (setting [5]) it was 0.514. The cell count in test [1] (setting [6]) came out at 8010; in test [1] (setting [7]) it was 8850. In addition, the z-score in test [2] (setting [8]) is -0.355 (inactive); in test [2] (setting [9]), -0.511; in test [3], -0.26 (inactive).

Turning to `CC(C)(CCl)C(=O)Nc1ccc(C(F)(F)F)cc1`, the fold change was 0.859 (inactive) in test [1] (setting [4]) and 1.51 in test [1] (setting [5]). Further, the cell count in test [1] (setting [6]) turned out to be 8340; in test [1] (setting [7]) it was 9720. Further, the z-score in test [2] (setting [8]) was 0.804 (inactive); in test [2] (setting [9]) it was 0.128; in test [3], 0.14 (inactive).

With `O=C(C=Cc1ccc(O)c(O)c1)NCCc1ccc(O)cc1`, the fold change is 0.861 (inactive) in test [1] (setting [4]) and 0.612 in test [1] (setting [5]). For the same molecule, the cell count stood at 8240 in test [1] (setting [6]) and 9580 in test [1] (setting [7]). Moreover, the z-score in test [2] (setting [8]) is -0.586 (inactive); in test [2] (setting [9]), -0.131; in test [3] it was 0.38 (inactive).

On to `O=C(Nc1n[nH]c(-c2ccco2)n1)N1CCc2ccccc2C1`, for which the results for the fold change in test [1] (setting [4]) and in test [1] (setting [5]) were 0.896 (inactive) and 0.879, respectively. For the same molecule, the cell count in test [1] (setting [6]) was 7540; in test [1] (setting [7]) it was 8420. The z-score in test [2] (setting [8]) is 1.17; in test [2] (setting [9]), 3.81; in test [3] it was 0.1 (inactive).

For `Cc1nc(-c2ccnc(N)n2)cn1Cc1c(Cl)cccc1Cl`, the results for the fold change in test [1] (setting [4]) and in test [1] (setting [5]) were 0.853 (inactive) and 0.94, respectively. Further, the results for the cell count in test [1] (setting [6]) and in test [1] (setting [7]) were 7950 and 9330, respectively. The values for the z-score in test [2] (setting [8]), in test [2] (setting [9]) and in test [3] were -0.789 (inactive), 0.727 and -0.225 (inactive), respectively.

Consider `O=C(NCCc1nc2ccc(F)cc2[nH]1)c1cnccn1`, for which the values for the fold change in test [1] (setting [4]) and in test [1] (setting [5]) were 0.896 (inactive) and 1.56, respectively. Further, the cell count in test [1] (setting [6]) was 8500; in test [1] (setting [7]), 9500. For the same molecule, the z-score was 0.845 (inactive) in test [2] (setting [8]), -0.308 in test [2] (setting [9]) and -0.435 (inactive) in test [3].

With `CC1OC(OC2C(CO)OC(OC3C(CO)OC(O)C(O)C3O)C(O)C2O)C(O)C(O)C1NC1C=C(CO)C(O)C(O)C1O` (stereo unspecified), the fold change in test [1] (setting [4]) was 0.923 (inactive) and 1.03 (inactive); in test [1] (setting [5]), 1.2 and 0.703. Further, the cell count in test [1] (setting [6]) is 9530 and 7300; in test [1] (setting [7]) it was 10300 and 7090. Further, the z-score was -0.375 (inactive) in test [2] (setting [8]), -0.157 in test [2] (setting [9]) and 0.475 (inactive) in test [3].

On to `Cc1ccc2c(C(=O)N3C[C@H]4CC[C@H]3C4)cc(-c3cnn(C(C)(C)C)c3)nc2c1`, for which the fold change was 0.854 (inactive) in test [1] (setting [4]) and 1.66 in test [1] (setting [5]). Moreover, the cell count in test [1] (setting [6]) turned out to be 6940; in test [1] (setting [7]), 8130. In addition, the z-score is -0.72 (inactive) in test [2] (setting [8]), 0.542 in test [2] (setting [9]) and 1.56 (inactive) in test [3].

Turning to `c1ccn2cc(CCNc3ncnc4nc[nH]c34)nc2c1`, the values for the fold change in test [1] (setting [4]) and in test [1] (setting [5]) were 0.837 (inactive) and 1.9, respectively. In addition, the figures for the cell count in test [1] (setting [6]) and in test [1] (setting [7]) were 8280 and 9890, respectively. In addition, the figures for the z-score in test [2] (setting [8]), in test [2] (setting [9]) and in test [3] were -0.607 (inactive), -0.578 and -0.4 (inactive), respectively.

Turning to `O=C(O)c1ccc(-c2cc(Cl)ccc2Cl)o1`, the values for the fold change in test [1] (setting [4]) and in test [1] (setting [5]) were 0.874 (inactive) and 0.439, respectively. Besides, the cell count in test [1] (setting [6]) amounted to 8600; in test [1] (setting [7]) it was 9840. Further, the z-score in test [2] (setting [8]) was -0.277 (inactive); in test [2] (setting [9]), 0.0393; in test [3] it was 0.44 (inactive).

Turning to `O=c1cc(-c2cccnc2)nc(-c2ccc(CN3CCCC(CO)C3)cc2)[nH]1` (stereo unspecified), the fold change in test [1] (setting [4]) is 0.899 (inactive); in test [1] (setting [5]), 2.12. For the same molecule, the figures for the cell count in test [1] (setting [6]) and in test [1] (setting [7]) were 7730 and 8590, respectively. For the same molecule, the figures for the z-score in test [2] (setting [8]), in test [2] (setting [9]) and in test [3] were -0.0299 (inactive), -0.608 and -0.56 (inactive), respectively.

On to `COc1ccc(OC)c(-c2nc3ccccc3o2)c1`, for which the fold change in test [1] (setting [4]) was 0.826 (inactive); in test [1] (setting [5]) it was 1.28. Also, the figures for the cell count in test [1] (setting [6]) and in test [1] (setting [7]) were 6950 and 8410, respectively. Further, the z-score in test [2] (setting [8]) was 0.0538 (inactive); in test [2] (setting [9]) it was 0.572; in test [3], -0.51 (inactive).

Consider `COc1ccc2c(c1)CCN(C(=O)Nc1n[nH]c(-c3ccco3)n1)C2`, for which the figures for the fold change in test [1] (setting [4]) and in test [1] (setting [5]) were 0.87 (inactive) and 1.45, respectively. In addition, the cell count was found to be 7950 in test [1] (setting [6]) and 9130 in test [1] (setting [7]). Besides, the z-score was 0.18 in test [2] (setting [8]), 3.56 in test [2] (setting [9]) and 0.245 (inactive) in test [3].

Turning to `Cc1ncc(-c2cc(C(=O)N(C)Cc3csc(C)n3)c3ccc(F)cc3n2)cn1`, the values for the fold change in test [1] (setting [4]) and in test [1] (setting [5]) were 0.883 (inactive) and 2.05, respectively. The cell count was 8360 in test [1] (setting [6]) and 9470 in test [1] (setting [7]). Further, the z-score in test [2] (setting [8]) was -0.361 (inactive); in test [2] (setting [9]), -0.299; in test [3], -0.38 (inactive).

As for `CC(C)n1cc(-c2cc(C(=O)N(C)Cc3ccncc3)c3ccc(F)cc3n2)cn1`, the fold change in test [1] (setting [4]) is 0.897 (inactive); in test [1] (setting [5]) it was 1.79. Also, the results for the cell count in test [1] (setting [6]) and in test [1] (setting [7]) were 8810 and 9830, respectively. Besides, the z-score is -0.679 (inactive) in test [2] (setting [8]), 0.655 in test [2] (setting [9]) and -0.46 (inactive) in test [3].

In the case of `CCn1ccnc1CN(C)C(=O)c1cc(-c2cnc(N)nc2)nc2c(C)cccc12`, the fold change in test [1] (setting [4]) was 0.899 (inactive); in test [1] (setting [5]), 1.48. For the same molecule, the cell count in test [1] (setting [6]) stood at 8320; in test [1] (setting [7]), 9260. Moreover, the z-score in test [2] (setting [8]) was -1.11 (inactive); in test [2] (setting [9]), 1.17; in test [3] it was 1.16 (inactive).

For the molecule `Cc1cc(NC(=O)Cn2ccc(-c3ncnn3C)n2)n(C2CCCCC2)n1`, the fold change is 0.953 (inactive) in test [1] (setting [4]) and 1.19 in test [1] (setting [5]). Further, the results for the cell count in test [1] (setting [6]) and in test [1] (setting [7]) were 9860 and 10400, respectively. Moreover, the z-score in test [2] (setting [8]) is 0.129 (inactive); in test [2] (setting [9]), -0.435; in test [3], -0.55 (inactive).

Turning to `O=C(O)c1cccc2c(-c3ccccc3)c(-c3ccccc3)[nH]c12`, the fold change in test [1] (setting [4]) is 0.883 (inactive); in test [1] (setting [5]) it was 1.11. In addition, the cell count came out at 8700 in test [1] (setting [6]) and 9850 in test [1] (setting [7]). The z-score was -0.38 (inactive) in test [2] (setting [8]), -0.101 in test [2] (setting [9]) and 0.98 (inactive) in test [3].

As for `Cc1nsc(NC(=O)N[C@@H]2CCCC[C@H]2c2ccccc2)n1`, the fold change in test [1] (setting [4]) was 0.821 (inactive); in test [1] (setting [5]), 1.15. Moreover, the cell count in test [1] (setting [6]) was 7510; in test [1] (setting [7]) it was 9150. Also, the z-score is 0.535 (inactive) in test [2] (setting [8]), -0.546 in test [2] (setting [9]) and 1.12 (inactive) in test [3].

For `CC(C)C1=NOC(c2nc(-c3cccc4ccccc34)no2)C1` (stereo unspecified), the fold change is 0.862 (inactive) in test [1] (setting [4]) and 1.54 in test [1] (setting [5]). Besides, the cell count in test [1] (setting [6]) stood at 7930; in test [1] (setting [7]), 9200. In addition, the z-score in test [2] (setting [8]) is 0.244 (inactive); in test [2] (setting [9]), 0.252; in test [3], 2 (inactive).

For `CS(=O)(=O)c1ccc(C(=N)N)cc1`, the fold change in test [1] (setting [4]) was 0.887 (inactive); in test [1] (setting [5]) it was 0.391. For the same molecule, the cell count is 8670 in test [1] (setting [6]) and 9770 in test [1] (setting [7]). Further, the results for the z-score in test [2] (setting [8]), in test [2] (setting [9]) and in test [3] were 0.807 (inactive), -0.298 and 0.2 (inactive), respectively.

On to `Cn1cc(/C=C/C(=O)N2CCc3[nH]nc(-c4ccccc4F)c3C2)cn1`, for which the fold change in test [1] (setting [4]) is 0.865 (inactive); in test [1] (setting [5]) it was 2.04. The cell count in test [1] (setting [6]) worked out at 7720; in test [1] (setting [7]) it was 8920. In addition, the results for the z-score in test [2] (setting [8]), in test [2] (setting [9]) and in test [3] were -0.472 (inactive), -0.29 and -0.48 (inactive), respectively.
